# Laboratory results as given in PubChem BioAssay AID449762 (Southern Research Specialized Biocontainment Screening …, 2010).
# About 1,900 (0.58%) of roughly 330,000 compounds were called active. About 4% were inconclusive and are not listed. Only a sample is shown. Entries with a potency or affinity are not part of this list. A number with no mark means an inactive call. Rule as the data show it: inconclusive = inhibition above about 70% without an active follow-up result; inactive = below that.
# Experiment: M. tuberculosis growth inhibition, HTS (AID 449762);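 also: bacterial growth assessed after seven days of incubation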
# Details: M. tuberculosis H37Rv growth inhibition, 7H9 media; at 25 µM; active compounds read high
row,Structure (SMILES),inhibition [%]
1,Cn1c(=O)c2c(nc(CN3CCN(c4ccc(F)cc4)CC3)n2Cc2ccccc2F)n(C)c1=O,-1.15
2,Cc1cc(C(=O)OCC(=O)Nc2cccnc2Cl)c2ccccc2n1,3.92
3,COc1ccc(CCNc2ccc(C(CC(N)=O)NC(=O)c3cc(OC)ccc3OC)cc2[N+](=O)[O-])cc1 (configuration not stated),-2.34
4,COc1ccc(OC)c(C(=O)NC(CC(N)=O)c2ccc(NCC3CC3)c([N+](=O)[O-])c2)c1 (configuration not stated),8.73
5,Cc1cc(C(=O)COc2ccc3ccc(=O)oc3c2)c(C)n1C,-2.83
6,Cc1cc(-n2c(C)cc(C(=O)COc3ccc(F)c(F)c3)c2C)no1,12.9
7,Cc1ccc(Cl)cc1N1CCN(Cc2cc3c(cc2O)CCC3)CC1,-2.77
8,COc1cccc(CN(C)C(=O)c2cc(S(=O)(=O)NCc3ccccc3)ccc2C)c1OC,-0.57
9,COc1ccc(-c2nc(C#N)c(NCc3cccnc3)o2)cc1OC,-2.1
10,Cc1ccc(-n2cc(CNCCN3CCOC3=O)c(-c3ccc(F)cc3)n2)cc1,6
11,COc1ccc(-c2nn(-c3ccccc3F)cc2CNCCn2nc(C)cc2C)cc1,63.9
12,O=C(CS(=O)(=O)c1ccccc1)Nc1ccc(Cl)cn1,-23.7
13,O=C(CCNC(=O)N1CC(=O)Nc2ccccc21)Nc1ccc(F)c(Cl)c1,1.86
14,Nc1nc(SCc2c(F)cccc2Cl)[nH]c(=O)c1-c1ccccc1,3.32
15,CCOC(=O)N1CCN(C(=O)CCS(=O)(=O)c2ccc3c(c2)CC(C)N3C(=O)CC)CC1 (configuration not stated),7.71
16,CCC(=O)N1c2ccc(S(=O)(=O)CCC(=O)N3CCN(c4ccccc4F)CC3)cc2CC1C (configuration not stated),-7.68
17,CCCCn1c(N)c(N(CC(C)C)C(=O)CCCc2nc3ccccc3s2)c(=O)[nH]c1=O,-2.46
18,Cc1cc(C)n(S(=O)(=O)c2ccc3oc(=O)ccc3c2)n1,2.71
19,CCCCC(=O)NC(Nc1sc2c(c1C(N)=O)CCCC2)(C(=O)OCC)C(F)(F)F (configuration not stated),5.17

row,Structure (SMILES),inhibition [%]
1,Cc1ccc(-n2nnnc2SCC(=O)c2c(N)n(C3CC3)c(=O)[nH]c2=O)c(C)c1,-6.46
2,COc1ccc(C(=O)C2CCCN(C3CSCCSC3)C2)c(OC)c1 (configuration not stated),5.9
3,COc1ccc(C(=O)C2CCCN(C3CSCCSC3)C2)cc1OC (configuration not stated),-3.92
4,CCOC(=O)c1c(C)nc2sc(C(N)=O)c(N)c2c1-c1ccc(OC)cc1,-6.87
5,NC(=O)CCN(Cc1ccccc1)S(=O)(=O)c1ccccc1,-1.39
6,CCCCNC(=O)COC(=O)CNC(=O)c1cc(Cl)cc([N+](=O)[O-])c1,6.26
7,C=CCn1cnc2c(oc3ccccc32)c1=O,0.22
8,CCN1CCN(c2ncnc3c2cnn3-c2ccccc2)CC1,-10
9,CCCCNc1ncnc2c1cnn2-c1ccccc1,11.5
10,c1ccc(CNc2ncnc3c2cnn3-c2ccccc2)cc1,-6.95
11,c1ccc(-n2ncc3c(N4CCCCC4)ncnc32)cc1,-3.33
12,CC(C)(C)c1ccc(-c2noc(C(=O)NN)n2)cc1,-2.97
13,NS(=O)(=O)c1ccc(NC(=O)COC(=O)CN2C(=O)C3CC=CCC3C2=O)cc1 (configuration not stated),-21.8
14,Cn1cc(C(=O)c2ccccc2)cc1-c1nc2ccccc2n1C,24.3
15,Cn1cc(C(=O)c2ccc(F)cc2)cc1-c1nc2ccccc2n1C,65.4
16,O=C(COC(=O)c1ccccn1)Nc1ccc2c(c1)OCCO2,-1.75
17,CNC(=O)COc1ccc(Nc2nnc(-c3ccc(C)c(S(N)(=O)=O)c3)c3ccccc23)cc1,3.37
18,CC(=O)c1ccc(NC(=O)C(C)OC(=O)c2cccc(-n3cnnn3)c2)cc1 (configuration not stated),-2.06
19,CCOC(=O)c1cn(Cc2ccc(Cl)cc2Cl)c2cc(C)nn2c1=O,-10.3

row,Structure (SMILES),inhibition [%]
1,CCCCCc1ccc(-c2cn(Cc3ccc(C)cc3)nn2)cc1,2.43
2,COc1ccc(-c2cn(Cc3cccc(OC)c3)nn2)cc1,-1.15
3,CCN(C(=O)COC(=O)c1cc(-c2ccc3cc(OC)ccc3c2)nc2ccccc12)C1CCS(=O)(=O)C1 (configuration not stated),12.4
4,CN1N=C(/C=C/c2ccccc2)CCC1=O,-6.09
5,COC1C(OC(=O)c2ccc(C)[nH]2)C(O)C(Oc2ccc3c(O)c(NC(=O)c4ccc(O)c(CC=C(C)C)c4)c(=O)oc3c2Cl)OC1(C)C (configuration not stated),-2.53
6,Cc1c(O)ccc2c(O)c(NC(=O)c3ccc4c(c3)CCC(C)(C)O4)c(=O)oc12,1.87
7,COc1ccc([C@H]2CC(=O)C=C(c3cccc(CO)c3)C2)cc1,-3.53
8,COc1cc(NC(=O)C/C(C)=N/NC(=O)c2cccc(O)c2)c(OC)cc1Cl,-0.8
9,COc1cc(NC(=O)C/C(C)=N/NC(=O)Cc2ccccc2)c(OC)cc1Cl,9.08
10,COc1ccc(NS(=O)(=O)c2ccc(NC(=O)C3CCCO3)cc2)cc1 (configuration not stated),-9.85
11,COc1cccc(C2(C)NC(=O)N(CC(=O)Nc3ccc(N4CCOCC4)cc3)C2=O)c1 (configuration not stated),-10
12,CCCCOc1cccc(C(=O)Nc2ccc(NC(=O)c3cccs3)cc2)c1,2.91
13,Cc1ccccc1NCc1nc2ccccc2n1C,2.8
14,Cn1c(CNc2ccc(O)cc2)nc2ccccc21,-0.5
15,CC(=O)Nc1ccc(S(=O)(=O)Nc2ccc(N3CCOCC3)cc2)cc1,1.49
16,CC(=O)Nc1ccc(N2CCCCC2)cc1,1.6
17,O=C(O)c1cccc(N2C(=O)C3C4C=CC(C4=C(c4ccccc4)c4ccccc4)C3C2=O)c1 (configuration not stated),4.23
18,CC(=O)C[C@@H](O)CC(=O)[C@@H]1OC(=O)CCCCCCCCc2ccccc21,0.55
19,CCC(C)(C)NC(=O)C(c1ccncc1)N(Cc1ccc(C)cc1)C(=O)c1csnn1 (configuration not stated),-0.23
